One may read the AC50 as the midpoint of the concentration-response curve, whichever way the signal moves.

Consider 50 compounds from PubChem BioAssay (EPA / NIEHS).

Structures are written as SMILES. Several values for one entry are separate records, joined by “and”; a condition that tells them apart may be missing. Equal entries are not always repeated. Records with an inconclusive call do not appear. More than one record can exist for a structure, and the calls need not agree. Activity calls are given as the source filed them. The calls were made as follows: active = hit-call score of the fitted dose curve at least 0.9, where 1 is the maximum; inconclusive = response in the unintended direction; inactive = score below 0.9.

Assay [1] concerns the target Estrogen receptor beta (Homo sapiens) (UniProt Q92731). The experiment in a line: OT_ER_ERbERb_0480: Odyssey Thera (OT) 8-hour HEK293T Protein-Complementation Assay for Estrogen Receptor-beta/-beta Homodimer (AID 2283357).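 Also: active means signal gain over DMSO baseline.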 The essentials: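 Homodimerization of ER-beta LBD measured by protein-fragment complementation in HEK293T; 8 h dosing; fixed, Draq5 counterstain; fluorescence intensity gain over DMSO baseline, positive fitting direction; laser scanning cytometry.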

Assay [2] deals with Glucocorticoid receptor (Homo sapiens) (UniProt P04150). The experiment in a line: NVS_NR_hGR: NovaScreen (NVS) Nuclear Receptor Binding Assay for human Glucocorticoid Receptor (GR) (AID 2283363).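 As to AC50: activity is loss of specific radioligand binding signal relative to DMSO.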 The procedure, abridged:
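Filter scintillation readout of tritiated/iodinated radioligand displaced by test chemical; cell-free extracted protein; 16 h. DMSO = negative control/baseline. Duplicate single-point 25 uM screen, then concentration-response on actives.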

In assay [3] the target is Nuclear receptor subfamily 1 group I member 2 (Homo sapiens) (UniProt O75469). The experiment in a line: NVS_NR_hPXR: NovaScreen (NVS) Nuclear Receptor Binding Assay for human Pregnane X Receptor (PXR) (AID 2283365).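 Also: a drop in FRET signal versus DMSO baseline means the compound binds.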 The essentials:
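Cell-free binding assay with extracted human PXR protein, read by TR-FRET 2 h after dosing; loss of signal relative to DMSO baseline indicates binding. Primary screen at 25 uM in duplicate, actives retested in concentration series.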

The target of assay [4] is human Thyroid Receptor Alpha (TRa), THRA (gene 7067) (UniProt P10827). In words: NVS_NR_hTRa_Antagonist: NovaScreen (NVS) Nuclear Receptor Binding Assay for human Thyroid Receptor Alpha Antagonism (TRa) (AID 2283362). The essentials: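 Cell-free binding assay on extracted receptor protein, read 1 h after chemical dosing by AlphaLISA chemiluminescence; loss of signal relative to DMSO baseline marks antagonism. Primary screen ran in duplicate at 25 uM, with concentration series for actives.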
Chain of human Thyroid Receptor Alpha (TRa), THRA (gene 7067) (P10827 whole entry, looked up): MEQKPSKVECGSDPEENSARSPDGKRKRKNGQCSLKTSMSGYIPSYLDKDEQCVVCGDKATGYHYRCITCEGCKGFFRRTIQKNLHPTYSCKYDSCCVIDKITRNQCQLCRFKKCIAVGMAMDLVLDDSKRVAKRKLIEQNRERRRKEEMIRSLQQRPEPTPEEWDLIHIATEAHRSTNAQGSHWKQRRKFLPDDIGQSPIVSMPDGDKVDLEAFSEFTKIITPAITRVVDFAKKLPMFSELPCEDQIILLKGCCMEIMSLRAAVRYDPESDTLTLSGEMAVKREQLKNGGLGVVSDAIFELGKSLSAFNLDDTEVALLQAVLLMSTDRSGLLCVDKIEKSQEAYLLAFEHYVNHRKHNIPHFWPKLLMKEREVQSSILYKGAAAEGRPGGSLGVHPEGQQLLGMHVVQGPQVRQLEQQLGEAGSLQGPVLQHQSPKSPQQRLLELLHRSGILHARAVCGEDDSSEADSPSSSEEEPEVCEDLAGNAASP

The target of assay [5] is human Peroxisome Proliferator-activated Receptor alpha (PPARa), PPARA (gene 5465) (UniProt Q07869). The experiment in a line: NVS_NR_hPPARa: NovaScreen (NVS) Nuclear Receptor Binding Assay for human Peroxisome Proliferator-activated Receptor alpha (PPARa) (AID 2283359).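 Also: activity means loss of TR-FRET signal versus DMSO baseline.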 The essentials: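 TR-FRET signal measured at 1 h post-dosing; loss-of-signal versus DMSO negative control taken as activity. Extracted gene-protein, cell-free format. Initial single-point duplicates at 25 uM, then concentration-response retests.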
Chain of human Peroxisome Proliferator-activated Receptor alpha (PPARa), PPARA (gene 5465) (Q07869 whole entry, looked up): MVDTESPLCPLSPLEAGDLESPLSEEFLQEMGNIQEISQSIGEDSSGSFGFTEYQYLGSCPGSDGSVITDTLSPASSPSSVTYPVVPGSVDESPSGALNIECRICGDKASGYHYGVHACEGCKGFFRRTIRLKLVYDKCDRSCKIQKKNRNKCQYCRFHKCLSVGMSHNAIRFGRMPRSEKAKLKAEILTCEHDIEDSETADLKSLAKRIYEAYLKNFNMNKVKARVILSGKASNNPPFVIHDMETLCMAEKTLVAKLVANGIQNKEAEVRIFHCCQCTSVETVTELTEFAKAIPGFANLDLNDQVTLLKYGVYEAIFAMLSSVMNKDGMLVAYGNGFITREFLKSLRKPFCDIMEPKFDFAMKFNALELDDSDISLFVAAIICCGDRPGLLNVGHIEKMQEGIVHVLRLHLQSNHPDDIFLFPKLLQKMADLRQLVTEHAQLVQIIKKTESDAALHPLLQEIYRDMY

For assay [6], the target named is Retinoic acid receptor alpha (Homo sapiens) (UniProt P10276). In words: NVS_NR_hRAR_Antagonist: NovaScreen (NVS) Nuclear Receptor Binding Assay for human Retinoic Acid Alpha Receptor Antagonism (RAR) (AID 2283358). The procedure, abridged: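 Read-out: time-resolved FRET binding signal, 2 h post-dose, cell-free extracted protein. Antagonism scored as signal loss versus DMSO negative control. Primary single-concentration screen at 25 uM in duplicate; concentration series for actives.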
Chain of Retinoic acid receptor alpha (Homo sapiens) (P10276 whole entry, looked up): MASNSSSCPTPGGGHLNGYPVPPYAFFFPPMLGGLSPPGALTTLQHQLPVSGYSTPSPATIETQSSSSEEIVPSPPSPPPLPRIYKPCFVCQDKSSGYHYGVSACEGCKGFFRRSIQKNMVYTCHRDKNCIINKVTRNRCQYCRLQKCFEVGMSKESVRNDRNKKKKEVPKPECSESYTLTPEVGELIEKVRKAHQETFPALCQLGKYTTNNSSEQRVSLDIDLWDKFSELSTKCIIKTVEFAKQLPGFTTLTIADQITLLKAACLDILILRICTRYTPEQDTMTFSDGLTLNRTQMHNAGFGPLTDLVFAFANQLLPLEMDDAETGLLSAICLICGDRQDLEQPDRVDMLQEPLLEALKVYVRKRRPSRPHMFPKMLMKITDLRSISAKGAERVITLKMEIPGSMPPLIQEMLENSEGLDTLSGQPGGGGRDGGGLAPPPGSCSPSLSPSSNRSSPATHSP

For assay [7] the target is unchanged. The experiment in a line: NVS_NR_hRARa_Agonist: NovaScreen (NVS) Nuclear Receptor Binding Assay for human Retinoic Acid Alpha Receptor Agonism (RAR) (AID 2283361). As for the experimental part: NVS_NR_hRARa_Agonist is a biochemical, single-readout assay that uses extracted gene-proteins in a cell-free assay. Measurements were taken 2 hours after chemical dosing in a 384-well plate.NVS_NR_hRARa_Agonist is one of one assay component(s) measured or calculated from the NVS_NR_hRARa_Agonist assay. It is designed to make measurements of fluorescent resonance energy transfer, a form of binding reporter, as detected with fluorescent resonance energy transfer signals by Time-Resolved Fluorescence Resonance Energy Transfer (TR-FRET) technology.Data from the assay component NVS_NR_hRARa_Agonist was analyzed into 1 assay endpoint. This assay endpoint, NVS_NR_hRARa_Agonist, was analyzed in the positive analysis fitting direction relative to DMSO as the negative control and baseline of activity. Using a type of binding reporter, gain-of-signal activity can be used to understand changes in the binding as they relate to the gene RARA. Furthermore, this assay endpoint can be referred to as a primary readout, because the performed assay has only produced 1 assay endpoint. To generalize the intended target to other relatable targets, this assay endpoint is annotated to the nuclear receptor intended target family, where the subfamily is non-steroidal. […]

For assay [8], the target named is guinea pig Sigma Receptor, Non-selective Binding, SIGMAR1 (gene 100135589) (UniProt Q60492). The experiment in a line: NVS_OR_gSIGMA_NonSelective: NovaScreen (NVS) Nuclear Receptor Binding Assay for guinea pig Sigma Receptor, Non-selective Binding (AID 2283367). The procedure, abridged:
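Membranes from guinea pig brain incubated with radioligand and test chemical for 1 h, then filtered and scintillation-counted. Duplicate primary testing at 25 uM, with concentration-series follow-up for actives.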

Assay [9] addresses human Adenosine Transporter (Adot), SLC29A1 (gene 2030) (UniProt Q99808). In words: NVS_TR_hAdoT: NovaScreen (NVS) Transporter Assay for human Adenosine Transporter (Adot) (AID 2283368). The procedure, abridged:
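Binding displacement on U937 extracted protein, read 1 h post-dose by filtration and scintillation counting. Primary duplicate test at 25 uM, then singleton concentration series with 50 uM top; DMSO baseline.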

A further assay deals with PGR (gene 5241) (UniProt P06401). In words: NVS_NR_hPR: NovaScreen (NVS) Nuclear Receptor Binding Assay for human Progestron Receptor (PR) (AID 2283360).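 Also: active means loss of bound radioligand signal versus DMSO baseline.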 The procedure, abridged: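 Radioligand competition binding on receptor extracted from T47D cells, read by scintillation counting 18 h after dosing. Loss of signal versus DMSO; primary screen in duplicate at 25 uM, actives followed in concentration series.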
Chain of PGR (gene 5241) (P06401 whole entry, looked up): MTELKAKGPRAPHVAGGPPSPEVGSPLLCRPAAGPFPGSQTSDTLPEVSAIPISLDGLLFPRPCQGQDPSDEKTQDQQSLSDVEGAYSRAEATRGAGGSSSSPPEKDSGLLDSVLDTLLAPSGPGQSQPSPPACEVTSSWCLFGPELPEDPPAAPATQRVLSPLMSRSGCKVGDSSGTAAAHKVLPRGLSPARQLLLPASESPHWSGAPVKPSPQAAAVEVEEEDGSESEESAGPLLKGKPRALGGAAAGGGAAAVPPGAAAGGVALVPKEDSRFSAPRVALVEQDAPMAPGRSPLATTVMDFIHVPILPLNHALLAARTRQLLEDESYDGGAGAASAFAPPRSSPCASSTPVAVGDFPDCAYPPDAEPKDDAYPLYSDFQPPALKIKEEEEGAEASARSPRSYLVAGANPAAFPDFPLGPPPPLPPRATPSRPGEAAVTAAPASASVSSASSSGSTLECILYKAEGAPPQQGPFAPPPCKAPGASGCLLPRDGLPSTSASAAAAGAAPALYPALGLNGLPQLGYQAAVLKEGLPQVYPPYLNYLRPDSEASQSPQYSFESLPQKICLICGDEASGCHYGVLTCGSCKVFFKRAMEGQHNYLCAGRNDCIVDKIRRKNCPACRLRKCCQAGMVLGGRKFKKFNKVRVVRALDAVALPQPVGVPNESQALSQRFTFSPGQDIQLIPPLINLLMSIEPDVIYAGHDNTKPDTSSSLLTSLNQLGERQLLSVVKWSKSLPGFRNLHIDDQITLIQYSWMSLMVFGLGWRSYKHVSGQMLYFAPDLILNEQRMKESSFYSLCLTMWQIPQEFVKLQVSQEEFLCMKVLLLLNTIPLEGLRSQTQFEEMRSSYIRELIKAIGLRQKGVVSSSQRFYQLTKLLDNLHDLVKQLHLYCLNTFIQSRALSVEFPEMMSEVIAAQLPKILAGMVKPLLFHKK

Chain of Nuclear receptor subfamily 1 group I member 2 (Homo sapiens) (O75469 whole entry, looked up): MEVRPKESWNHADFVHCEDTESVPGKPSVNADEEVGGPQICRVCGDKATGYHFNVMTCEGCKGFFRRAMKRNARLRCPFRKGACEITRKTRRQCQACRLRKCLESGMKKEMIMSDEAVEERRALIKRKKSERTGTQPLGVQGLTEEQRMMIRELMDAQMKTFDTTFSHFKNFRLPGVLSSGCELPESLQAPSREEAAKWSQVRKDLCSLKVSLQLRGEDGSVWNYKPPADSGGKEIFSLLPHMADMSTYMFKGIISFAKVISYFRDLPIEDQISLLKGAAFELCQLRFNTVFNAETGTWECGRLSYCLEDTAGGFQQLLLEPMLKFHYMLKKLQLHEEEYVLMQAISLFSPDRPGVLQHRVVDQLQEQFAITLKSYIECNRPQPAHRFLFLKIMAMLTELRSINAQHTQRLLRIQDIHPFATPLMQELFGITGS
Chain of Estrogen receptor beta (Homo sapiens) (Q92731 whole entry, looked up, the tested form may be a part): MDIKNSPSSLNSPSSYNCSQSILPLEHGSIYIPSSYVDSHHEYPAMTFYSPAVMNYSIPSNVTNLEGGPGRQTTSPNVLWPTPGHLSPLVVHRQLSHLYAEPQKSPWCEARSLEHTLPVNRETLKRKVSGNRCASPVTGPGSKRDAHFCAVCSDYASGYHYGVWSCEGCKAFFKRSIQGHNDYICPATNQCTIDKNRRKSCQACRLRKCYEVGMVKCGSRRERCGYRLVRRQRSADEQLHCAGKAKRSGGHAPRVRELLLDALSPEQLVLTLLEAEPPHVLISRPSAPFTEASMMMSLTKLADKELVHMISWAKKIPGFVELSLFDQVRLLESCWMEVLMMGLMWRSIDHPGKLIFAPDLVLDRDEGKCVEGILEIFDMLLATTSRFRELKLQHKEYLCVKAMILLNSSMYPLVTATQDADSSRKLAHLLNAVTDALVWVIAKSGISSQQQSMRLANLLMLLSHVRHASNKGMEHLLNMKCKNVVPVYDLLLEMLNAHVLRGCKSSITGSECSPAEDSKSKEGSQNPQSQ
Chain of Glucocorticoid receptor (Homo sapiens) (P04150 whole entry, looked up): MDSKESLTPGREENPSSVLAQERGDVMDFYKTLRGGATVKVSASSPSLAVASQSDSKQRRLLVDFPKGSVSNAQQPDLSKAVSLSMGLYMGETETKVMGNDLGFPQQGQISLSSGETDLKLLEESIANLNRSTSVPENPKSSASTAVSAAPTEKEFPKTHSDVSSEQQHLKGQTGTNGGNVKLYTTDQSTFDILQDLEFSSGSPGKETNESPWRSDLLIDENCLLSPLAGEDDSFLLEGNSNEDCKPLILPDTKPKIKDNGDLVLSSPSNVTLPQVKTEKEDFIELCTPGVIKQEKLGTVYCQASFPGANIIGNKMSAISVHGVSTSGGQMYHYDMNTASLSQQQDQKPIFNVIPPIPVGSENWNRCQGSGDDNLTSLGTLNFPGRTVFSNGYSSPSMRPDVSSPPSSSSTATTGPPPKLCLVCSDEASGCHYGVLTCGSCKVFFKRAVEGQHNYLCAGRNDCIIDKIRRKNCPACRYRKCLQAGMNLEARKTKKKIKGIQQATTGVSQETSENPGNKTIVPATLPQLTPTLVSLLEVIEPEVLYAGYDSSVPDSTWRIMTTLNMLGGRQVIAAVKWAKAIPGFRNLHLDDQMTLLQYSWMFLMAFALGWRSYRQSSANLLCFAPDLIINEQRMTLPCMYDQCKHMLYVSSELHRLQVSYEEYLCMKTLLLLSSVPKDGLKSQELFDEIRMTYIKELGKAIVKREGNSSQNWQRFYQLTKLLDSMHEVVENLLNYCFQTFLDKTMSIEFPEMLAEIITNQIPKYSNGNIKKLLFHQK
Chain of guinea pig Sigma Receptor, Non-selective Binding, SIGMAR1 (gene 100135589) (Q60492 whole entry, looked up): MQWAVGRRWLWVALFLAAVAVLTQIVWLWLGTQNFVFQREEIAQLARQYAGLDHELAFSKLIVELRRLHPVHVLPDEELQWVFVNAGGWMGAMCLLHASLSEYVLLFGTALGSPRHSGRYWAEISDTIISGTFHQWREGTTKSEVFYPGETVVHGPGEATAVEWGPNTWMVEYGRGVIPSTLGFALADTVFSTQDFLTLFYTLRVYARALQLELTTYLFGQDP
Chain of human Adenosine Transporter (Adot), SLC29A1 (gene 2030) (Q99808 whole entry, looked up): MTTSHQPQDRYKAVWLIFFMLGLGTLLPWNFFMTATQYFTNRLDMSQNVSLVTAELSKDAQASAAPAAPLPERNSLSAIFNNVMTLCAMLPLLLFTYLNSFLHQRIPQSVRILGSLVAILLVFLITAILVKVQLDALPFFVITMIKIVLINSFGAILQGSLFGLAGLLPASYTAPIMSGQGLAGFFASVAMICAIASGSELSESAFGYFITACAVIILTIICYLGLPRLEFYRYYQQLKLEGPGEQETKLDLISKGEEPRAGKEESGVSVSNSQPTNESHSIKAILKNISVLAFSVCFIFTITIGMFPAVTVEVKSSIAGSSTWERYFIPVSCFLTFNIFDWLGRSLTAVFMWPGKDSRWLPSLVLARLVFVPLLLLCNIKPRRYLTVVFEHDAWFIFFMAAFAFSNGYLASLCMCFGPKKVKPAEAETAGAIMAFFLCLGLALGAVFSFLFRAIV

In the case of `CCCCCC(=O)O[C@]1(C(C)=O)CC[C@H]2[C@@H]3CCC4=CC(=O)CC[C@]4(C)[C@H]3CC[C@@]21C`, the result in [1] and in assay [3] was inactive. Moreover, in [2], the AC50 was 18.7 nM (active).
Take `CCCC1CCC(=O)CC1`: in assay [1], the result was inactive.
The same measure, in the same setting: under `Cc1cccc(O)c1` stands “inactive”.
Take `CCc1cccc(O)c1`: in assay [1], the result was inactive.
Consider `CC(=O)Nc1cc(S(=O)(=O)O)cc2cc(S(=O)(=O)O)c(N=Nc3ccccc3)c(O)c12`, for which the call in [1] was inactive. Moreover, the AC50 in [4] was 9.8 µM (active).
On to `OC[C@H]1O[C@@H](O[C@H]2[C@H](O)[C@@H](O)[C@H](O)O[C@@H]2CO)[C@H](O)[C@@H](O)[C@H]1O`, for which, in [1], the call was inactive.
With `C1CCCNCC1`, the result in assay [1] and in [5] was inactive.
As to `CCCCCCCCCCO[C@@H]1O[C@H](CO)[C@@H](O)[C@H](O)[C@H]1O`, the compound was called inactive in assay [1].
Turning to `CCCCN(CCCC)CCCCCCN(CCCC)CCCC`, the outcome in [1] and in [5] was inactive.
As to `CCCCCCCCCCCCN1CCOCC1`, the compound was called inactive in assay [1], in [4] and in assay [3].
As for `CCO[Si](CC)(OCC)OCC`, the compound was called inactive in [1], in [6], in [7] and in assay [3].
On to `CCCCCCCCOC(=O)c1ccc(O)cc1`, for which, in assay [1], the AC50 was 8.39 µM (active). For the same compound, the compound was classed as inactive in assay [6] and in assay [2].
On to `CCCCCCCC(=O)N(C)C`, for which the result in assay [1] was inactive.
Consider `COc1ccccc1O`, for which, in [1], the compound was classed as inactive.
Take `COC(=O)C(C)Oc1ccc(Oc2ncc(C(F)(F)F)cc2Cl)cc1` (centres undefined): the compound was called inactive in [1].
For the compound `COC(=O)c1ccc(C(=O)OC)cc1`, the call in [1] was inactive.
For the compound `CCCCOCCOCCOCCO`, the compound was classed as inactive in [1].
For `CCC(C)C1CCCCC1=O` (centres undefined), the call in assay [1] was inactive.
`CCCc1ccc(N)cc1`: the result in assay [1] was inactive.
In the case of `NC(=O)c1cccnc1`, the compound was classed as inactive in assay [1].
Take `CC(=O)c1ccc2ccccc2c1`: the outcome in assay [1] and in assay [5] was inactive.
In the case of `CC(=O)C1=C(C)[C@@H]2C[C@@]3(C1)[C@H](C)CC[C@H]3C2(C)C`, the half-maximal activity concentration (AC50) in [1] is 12.8 µM (active). Also, in [5], the outcome was inactive.
As for `C=CCCCCCCCCC(=O)OCC`, in assay [1], the compound was called inactive.
Consider `CCCCC(CC)COCCO` (centres undefined), for which the outcome in assay [1], in [5] and in assay [4] was inactive.
Turning to `CCCCCCCCCCOC(=O)c1ccccc1C(=O)OCCCCCCCC`, the result in assay [1], in assay [2] and in assay [3] was inactive.
As for `O=C1OC2(c3ccc(O)cc3Oc3cc(O)ccc32)c2ccccc21`, the compound was called inactive in assay [1]. Moreover, the AC50 in assay [2] was 25000 nM (active).
In the case of `CC(=O)CC(=O)N(C)C`, the call in [1] was inactive.
Regarding `CCOCC(C)O` (centres undefined), in assay [1], the call was inactive.
Take `CN1CCc2cccc3c2[C@H]1Cc1ccc(O)c(O)c1-3`: the call in assay [1] and in assay [2] was inactive. Further, the results for the half-maximal activity concentration (AC50) in assay [5] and in assay [3] were 279 nM (active) and 0.26 µM (active), respectively.
Regarding `O=S(=O)(O)c1cc(S(=O)(=O)O)c2c(N=Nc3ccccc3)c(O)ccc2c1`, the call in assay [1] and in assay [4] was inactive.
Turning to `CCCCCCCCCCCCOCCOS(=O)(=O)O`, the concentration at half-maximal activity (AC50) is 16.2 µM (active) in assay [6], 5080 nM (active) in [5] and 25 µM (active) in [3].
In the case of `c1ccc2c(c1)-c1ccc3ccc4cccc5cc-2c1c3c45`, the compound was classed as inactive in assay [2].
Regarding `NCCN1CCNCC1`, the call in assay [3] was inactive.
`CCC(C)(C)C1CCC(OC)CC1` (centres undefined): the compound was classed as inactive in assay [1] and in assay [3].
As for `CN(C)C`, the compound was classed as inactive in [3].
As to `CCC(C)(C)C1CCC(=O)CC1`, in [3], the call was inactive.
With `CCC(C)(CCCC(C)C)OC(C)=O` (centres undefined), the compound was called inactive in assay [1] and in [3].
As for `CC(=O)Oc1c(C)c(C)c2c(c1C)CC[C@@](C)(CCC[C@H](C)CCC[C@H](C)CCCC(C)C)O2`, the outcome in assay [3] was inactive.
`C[C@]12CC[C@@H]3c4ccc(O)cc4CC[C@H]3[C@@H]1CC[C@@H]2O`: in [2], the AC50 is 384 nM (active) and 359 nM (active); the call was inactive. The outcome in [3] was inactive.
Take `c1ccc2scnc2c1`: the call in assay [1] and in assay [3] was inactive.
Take `O=C(c1ccc(OCCN2CCCCC2)cc1)c1c(-c2ccc(O)cc2)sc2cc(O)ccc12`: the half-maximal activity concentration (AC50) was 6.51 µM (active) and 6.99 µM (active) and 5.41 µM (active) in [5]; 6.7 µM (active) [middle of 4 runs] in [2]; 1.7 µM (active) and 3.59 µM (active) and 1.46 µM (active) in assay [3]; 4.67 µM (active) in [8]; 14.6 µM (active) in [9].
Consider `CC(=O)OC/C=C(C)/C=C/C=C(C)/C=C/C1=C(C)CCCC1(C)C`, for which the outcome in [1] was inactive. Moreover, in assay [3], the concentration at half-maximal activity (AC50) is 2.21 µM (active).
On to `CC(CO)(CO)[N+](=O)[O-]`, for which, in the assay with PGR (gene 5241), the compound was classed as inactive.
Regarding `CN(C)C(=O)Nc1ccccc1`, in [3], the compound was classed as inactive.
Take `CCCCCC1CCC(=O)O1` (centres undefined): the compound was called inactive in assay [1] and in [3].
Regarding `C#C[C@]1(O)CC[C@H]2[C@@H]3CCc4cc(O)ccc4[C@H]3CC[C@@]21C`, in assay [5], the compound was called inactive. Also, the AC50 with PGR (gene 5241) was 0.221 µM (active); in assay [2] it was 304 nM (active) and 305 nM (active) and 1.43 µM (active).
For `O=C(O)C1=NN(c2ccc(S(=O)(=O)O)cc2)C(=O)C1`, in [3], the compound was classed as inactive.
For `C=C1CC[C@H]2O[C@]2(C)CC[C@@H]2[C@@H]1CC2(C)C`, the call with PGR (gene 5241) was inactive.
With `CC1=CCC(=C(C)C)CC1`, the outcome in assay [3] was inactive.
For the compound `CC/C(=C(\c1ccccc1)c1ccc(OCCN(C)C)cc1)c1ccccc1`, the outcome in assay [6], in [5], in assay [7], in assay [2] and in [3] was inactive. The half-maximal activity concentration (AC50) in assay [2] is 3.08 µM (active) and 6.38 µM (active); in [8], 0.491 µM (active).
